From PubChem BioAssay
Pf growth 48h – Primary qHTS for delayed death inhibitors of the malarial parasite plastid, 48 hour incubation; P. falciparum luciferase growth in erythrocytes, 48 h; Potency, µM (series often up to 28.7 µM), most hits filed as inhibitors; 310,000 tested, 5.9% active; AID 504832, 2011
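Growth was read as firefly luciferase luminescence after a 48 h, 37 C, 5% CO2 exposure of compounds to reporter-bearing P. falciparum cultures (0.1% parasitemia, 2% hematocrit final) in Albumax-supplemented RPMI 1640.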
AMA1 RON2 block – qHTS for Inhibitors of AMA1-RON; Towards Development of Antimalarial Drug Lead: Primary Screen; Plasmodium falciparum AMA1 (3D7) - RON2 peptide interaction; AlphaScreen AMA1-biotinylated RON2 peptide binding; Potency, µM (series often up to 58.2 µM), most hits filed as inhibitors; 360,000 tested, 0.2% active; AID 720542, 2013; note: nearly all actives have a fitted effect of over 45% in size
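AMA1 (3D7) with his tag at 25 nM final met compounds first, then biotinylated RON2 peptide at 25 nM; detection used donor plus acceptor beads, 10 µg/mL apiece, read by AlphaScreen after 30 min at room temperature.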
Pf growth 96h – Primary qHTS for delayed death inhibitors of the malarial parasite plastid, 96 hour incubation; P. falciparum luciferase reporter growth, 96 h; Potency, µM (highest dose often 28.7 µM), hits mostly inhibitors; AID 504834, 2011; 320,000 tested, 6.9% active
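Luminescence readout: decreased luciferase signal marks inhibited growth of reporter-expressing P. falciparum in infected red cells (2% hematocrit, 0.05% parasitemia final), exposed to compound two generations (96 h, 37 C, 5% CO2).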
HCV inh – qHTS Assay for Inhibitors of Hepatitis C Virus (HCV). Potency, µM (doses to about 41.8 µM), hits mostly inhibitors. Huh7.5.1 HCVcc-Cre infection, luciferase reporter, 44 h. 340,000 tested, 3.4% active. AID 651820, 2012
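Infectious HCVcc-Cre (~0.5 moi) was added to cells just after compound, with cells seeded 4 h earlier at 1,000 per well. Luciferase activity after 44 h culture reported infection; substrate was incubated 15 min at room temperature before reading.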
Numbers stand for hits; [ ] = dose if it differs, or a comment. Hits are enriched below; roughly 11% of the tested compounds scored in any of these assays. Calls come from the whole dose curve; as a rule, active = well fitted curve in the direction sought with a large enough effect; inconclusive = small, poorly fitted or top-dose-only effect, or another doubt; inactive = no such curve, though single readings can be large; an effect the other way counts as inactive or inconclusive.

Results for Cc1ccc(Nc2nnc(SCC(=O)NCc3ccco3)s2)cc1 ?
Pf growth 48h: 5.86µM; AMA1 RON2 block: inactive; Pf growth 96h: inconclusive; HCV inh: inactive

Results for CN(C)S(=O)(=O)c1ccc(S(=O)(=O)N2CCCC(C(=O)NC3CCCC3)C2)cc1 (stereo not given) ?
Pf growth 48h: inactive; AMA1 RON2 block: inactive; Pf growth 96h: inactive; HCV inh: inconclusive

How did CCN(CC)CCOC(=O)c1ccc(NC(=O)CCCN2C(=O)S/C(=C/c3ccc(OC)cc3)C2=S)cc1 do in these assays?
Pf growth 48h: 2.6µM; AMA1 RON2 block: inconclusive; Pf growth 96h: inactive; HCV inh: 14µM

How did CCn1cc(C(=O)NCc2cccc(F)c2)c(=O)c2cc(F)c(N3CCN(C(=O)c4ccco4)CC3)cc21 do in these assays?
AMA1 RON2 block: inactive; Pf growth 96h: 2.1µM; HCV inh: inconclusive

How did C/C(=N\NC(=O)c1ccc2ccccc2c1)c1cccs1 do in these assays?
Pf growth 48h: inactive; AMA1 RON2 block: inactive; Pf growth 96h: inactive; HCV inh: inactive

Results for COCCNC(=O)C(c1ccc(C)cc1)N(C(=O)CCC(=O)Nc1ccccn1)c1ccccc1C (stereo not given) ?
Pf growth 48h: inactive; AMA1 RON2 block: inactive; Pf growth 96h: 8.3µM; HCV inh: inactive

Results for CSc1nccc(NC(=O)c2cccc(Br)c2)n1 ?
Pf growth 48h: inactive; AMA1 RON2 block: inactive; Pf growth 96h: inactive; HCV inh: 10µM

How did COc1ccccc1C(c1nnnn1C1CCCC1)N1CCN2CCCC2C1 (stereo not given) do in these assays?
Pf growth 48h: 13µM; AMA1 RON2 block: inactive; Pf growth 96h: inactive; HCV inh: inactive

How did COc1cc(NC(=O)c2cccs2)c(OC)cc1NC(=O)c1cccs1 do in these assays?
AMA1 RON2 block: inactive; HCV inh: inactive

What do the screens show for `CC(C)c1nc2oc3c(NCCO)ncnc3c2c2c1COC(C)(C)C2`?
Pf growth 48h: inactive; AMA1 RON2 block: inactive; Pf growth 96h: inconclusive; HCV inh: inactive

How did Cc1ccc(C)c(S(=O)(=O)N2CCC(c3nc4c(nnn4Cc4ccc(F)cc4)c(=O)[nH]3)CC2)c1 do in these assays?
Pf growth 48h: inconclusive; AMA1 RON2 block: inactive; Pf growth 96h: inactive; HCV inh: inactive

How did CC1(C)Cc2c(cnn2-c2ccc(F)cc2)C(NC(=O)c2ccc(=O)oc2)C1 (stereo not given) do in these assays?
Pf growth 48h: inconclusive; AMA1 RON2 block: inactive; Pf growth 96h: inconclusive

How did O=C1CC(Cc2ccccc2)C(=O)N1CCCn1ccnc1 (stereo not given) do in these assays?
Pf growth 48h: inactive; Pf growth 96h: inactive; HCV inh: inactive

Results for COc1cccc(Nc2nc(N)c([N+](=O)[O-])c(NCc3ccccc3)n2)c1 ?
Pf growth 48h: 4.65µM; AMA1 RON2 block: inactive; Pf growth 96h: 11.7µM; HCV inh: inconclusive

Results for Cc1cccc(Oc2ccccc2NC(=O)CSCC(=O)Nc2cc(C)on2)c1 ?
Pf growth 48h: inconclusive; AMA1 RON2 block: inactive; Pf growth 96h: inconclusive; HCV inh: inconclusive

Results for O=C(c1ccc(C(F)(F)F)cc1)N1CCC(=O)N(C(COCc2ccc(Cl)cc2)Cc2ccccc2)CC1 (stereo not given) ?
Pf growth 48h: inconclusive; AMA1 RON2 block: inactive; Pf growth 96h: inconclusive; HCV inh: inactive[8.37 µM]

How did COc1ccc(NS(=O)(=O)c2cc(NC(=O)c3ccc(C)s3)ccc2N2CCOCC2)cc1 do in these assays?
Pf growth 48h: inconclusive; AMA1 RON2 block: inactive; Pf growth 96h: 13µM; HCV inh: inactive

What do the screens show for `CCOC(=O)c1c(C)[nH]c2ccc(O)cc12`?
AMA1 RON2 block: inactive; Pf growth 96h: inconclusive; HCV inh: inactive

What do the screens show for `C/C(=N/O)c1cc(C(C)(C)C)c(O)c(C(C)(C)C)c1`?
AMA1 RON2 block: inactive; HCV inh: inconclusive

How did Cc1ccc(C)c2[nH]c(=O)c(C(c3nnnn3C(C)(C)C)N3CC=C(c4ccc(F)cc4)CC3)cc12 (stereo not given) do in these assays?
Pf growth 48h: 2.1µM; AMA1 RON2 block: inactive; Pf growth 96h: inconclusive; HCV inh: inconclusive

What do the screens show for `COc1ccc(CN(C(=O)c2ccc(-c3ccccc3)[nH]2)C(C(=O)NCC2CCCO2)c2ccc(C)o2)cc1` (stereo not given)?
Pf growth 48h: 8.28µM; AMA1 RON2 block: inconclusive; Pf growth 96h: 6.57µM; HCV inh: inactive

What do the screens show for `COc1cccc(-c2cnc(C(O)c3cc(C)ccc3C)[nH]2)c1` (stereo not given)?
AMA1 RON2 block: inactive
